Screening data (PubChem)
STAT3 binder = STAT3 (human) binding | P40763 | Small molecule microarray, His-STAT3 binding, anti-His fluorescence | calls only | 0.2% of 17,000 active;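 active = compounds whose four printed spots each show fluorescence over background unusually high for their array block, chance value under 7%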
Myc binder = c-Myc (human) binding | P01106 | small molecule microarray, His-c-Myc binding, anti-His fluorescence | calls only | 1.5% of 17,000 active;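 active = spot fluorescence over background with P-value below 7% in all four replicate spots, showing protein binding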
Target sequence (P01106 whole entry, looked up): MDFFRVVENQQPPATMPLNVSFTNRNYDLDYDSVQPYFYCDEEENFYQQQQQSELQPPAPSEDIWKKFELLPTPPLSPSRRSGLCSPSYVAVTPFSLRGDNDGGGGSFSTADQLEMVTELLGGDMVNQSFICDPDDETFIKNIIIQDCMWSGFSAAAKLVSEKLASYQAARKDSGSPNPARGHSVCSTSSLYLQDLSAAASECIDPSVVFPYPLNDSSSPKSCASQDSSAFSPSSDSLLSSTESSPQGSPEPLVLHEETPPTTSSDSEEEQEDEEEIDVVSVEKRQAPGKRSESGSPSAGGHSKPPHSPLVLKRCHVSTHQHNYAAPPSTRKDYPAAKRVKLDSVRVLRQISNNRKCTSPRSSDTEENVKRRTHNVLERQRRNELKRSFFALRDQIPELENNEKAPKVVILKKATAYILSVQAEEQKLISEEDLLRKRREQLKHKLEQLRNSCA
NFkB binder = binders of human NF-kappa-B p105. Small molecule microarray, anti-His fluorescence binding. calls only. AID 624139. 1.3% of 17,000 active. P19838;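 active = spot fluorescence over background significantly raised, with a chance value under 7% in all four replicate spots of the compound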;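 note: probe protein is his-tagged human p50 processed subunit at 1 µg/ml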
mut p53 SMM = mutant p53 (human) binding; calls only; small molecule microarray binding, anti-GST fluorescence; 0.4% of 17,000 active; AID 624136;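 active = compounds whose four printed spots each glow above background more than chance allows, each with a p-value under 7%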
Of the large screens only hits and unclear results are named; the others gave an inactive call. Rows were chosen to be rich in hits. Some 2.5% of all compounds tested hit in one or more screens of this group.

Cc1noc(C)c1S(=O)(=O)N(C)C[C@@H]1OCCCC[C@@H](C)Oc2ccc(N(C)C)cc2C(=O)N([C@@H](C)CO)C[C@@H]1C	none
CC(C)NCc1ccccc1OCC(N)=O	none
CC1(C)Cc2c(sc3c2c(=O)n(Cc2ccccc2)c2nnc(SCC(=O)c4ccc(Br)cc4)n32)CO1	none
CN(CC(=O)O)S(=O)(=O)c1cc(Cl)ccc1Cl	Myc binder active, NFkB binder active
COc1c(Cl)cc(Cl)cc1CNCCNCC(C)O (centres undefined)	STAT3 binder active, mut p53 SMM active
COc1ccc(OC)c(S(=O)(=O)ON2C(=O)c3ccccc3C2=O)c1	Myc binder active
Cc1ccc(S(=O)(=O)N2CCC[C@H]2Cn2cc(CN3C(=O)COC[C@H]3c3ccccc3)nn2)cc1	mut p53 SMM active
CN(CC(=O)Nc1cccc(Cl)c1)S(=O)(=O)c1ccccc1	none
C=CCN1Cc2ccccc2[C@@H]2OC(c3ccc(OCCCO)cc3)=N[C@]2(CCC(=O)OC(C)(C)C)C1=O	NFkB binder active
S=C(NCC1CCCO1)Nc1cnn(Cc2ccc(Cl)cc2)c1 (centres undefined)	Myc binder active
O=C(O)CCC(=O)Nc1ccccc1C(=O)O	Myc binder active
C[C@H](CO)N1C[C@H](C)[C@H](CN(C)C)OCCCC[C@H](C)Oc2ccc(NC(=O)Nc3cccc4ccccc34)cc2C1=O	none
C=CC[C@]1(C(=O)N2CCCCC2)N=C(c2ccc(OCCCO)cc2)O[C@H]1c1ccccc1	none
O=C(CSc1nc2c(c(C(F)(F)F)n1)CCc1ccccc1-2)Nc1c(F)cc(F)cc1Br	none
C=CCOC(=O)[C@@H]1[C@H]2C(=O)O[C@H](c3ccccc3)[C@H](c3ccccc3)N2[C@H](c2ccc(OCCOC(=O)[C@@H]3C[C@@H]4C(=O)N[C@@H](CC(C)C)C(=O)N4[C@@H]3c3ccc(O)cc3)cc2)[C@@]12C(=O)Nc1ccc(I)cc12	none
Cc1noc(C)c1NC(=O)Nc1ccc2c(c1)C(=O)N([C@H](C)CO)C[C@@H](C)[C@@H](CN(C)C(=O)C1CCCCC1)OCCCC[C@H](C)O2	none
Cc1occc1-c1nnc2sc(-c3ccc(-c4ccccc4[N+](=O)[O-])o3)nn12	mut p53 SMM active
C[C@@H]1CCCCO[C@H](CN(C)C(=O)Cc2ccccc2)[C@H](C)CN([C@@H](C)CO)C(=O)c2cc(NC(=O)Nc3ccc(F)cc3)ccc2O1	STAT3 binder active
C[C@H](CO)N1C[C@H](C)[C@@H](CN(C)C(=O)CCC(F)(F)F)OCCCC[C@H](C)Oc2ccc(NS(=O)(=O)c3ccc(F)cc3)cc2C1=O	Myc binder active, NFkB binder active
